Values joined by “and” are separate entries in the source; they are usually repeats but may differ in a detail not shown here. Equal entries are not always repeated. The source holds several records for some structures; these can differ, active in one and inactive in another. Active and inactive are the calls of the source. How the source made its calls: active means hit-call score of the fitted dose curve at least 0.9, where 1 is the maximum; inactive means score below 0.9.
These compounds were tested on Interleukin-8 (IL8), CXCL8 (gene 3576) (assay: BSK_BF4T_IL8: BioMAP Diversity Plus: BF4T Assay for Interleukin-8 (IL8) Biomarker Activity (AID 2284263)). Conditions: primary human bronchial epithelial cells with fibroblasts.
Protocol: BSK_BF4T is a cell-based, multiplexed-readout assay that uses bronchial epithelial cells and dermal fibroblasts, a human vascular primary cell, with measurements taken at 24 hours after chemical dosing in a microplate: 96-well plate.BSK_BF4T_IL8 is an assay component measured in the BSK_BF4T assay. It measures IL-8 antibody related to regulation of gene expression using ELISA technology.Data from the assay component BSK_BF4T_IL8 was analyzed at the endpoint, BSK_BF4T_IL8, in the positive analysis fitting direction relative to DMSO as the negative control and baseline of activity. Using a type of binding reporter, gain or loss-of-signal activity can be used to understand protein changes. To generalize the intended target to other relatable targets, this assay endpoint is annotated to the 'cytokine' intended target family, where the subfamily is 'interleukins'.
The levels of cell surface (or secreted, indicated by the prefix "s") biomarker endpoints were measured by ELISA. Overt cytotoxicity to cells in confluent adherent cultures (all systems other than the BT system) was assessed by measuring total protein levels using sulforhodamine B (SRB) staining in parallel cultures at the time of biomarker measurements, indicated as SRB endpoints. For proliferation assays for adherent cell types, individual cell types are cultured at sub-confluence and relative cell numbers quantified by SRB staining at time points optimized for each system (48 h: 3C and CASM3C systems; 72 h: BT and HDF3CGF systems; 96 h: SAg system). SRB was performed by staining cells with 0.1% SRB after fixation with 10% TCA and reading wells at 560 nm.Viability and proliferation of PBMC (T cells) was quantified by Alamar Blue reduction for the SAg and BT systems. For PBMC viability (referred to as PBMC Cytotoxicity within the assay endpoint names), cells were plated (75,000/well in a 96-well plate) and then chemical samples added for 1 h before addition of activators, SEB and TSST-1 (20 ng/mL final concentration each). Cells were incubated for 90 h. Then, Alamar Blue (20 uL/well) (Invitrogen, Cat DAL1100) was added for 6 h, and the plates were read with a fluorescence microplate reader at 546/580 nm (excitation/emission). For PBMC proliferation, cells were plated and activated as above but incubated for only 16 h prior to addition of Alamar Blue. Plates were read after 6 h.

Row | SMILES | outcome | AC50
1 | O=S(=O)(OCC(F)F)C(F)(F)F | inactive | 
2 | O=C(Cl)C(F)(F)C(F)(F)C(F)(F)C(F)(F)C(F)(F)C(F)(F)C(F)(F)C(F)(F)F | inactive | 
3 | C=CC(=O)OCC(F)(F)C(F)(F)C(F)(F)C(F)(F)COC(=O)C=C | inactive | 30 µM (active)
4 | O=S(=O)(O)C(F)(F)C(F)(F)C(F)(F)C(F)(F)C(F)(F)C(F)(F)C(F)(F)F | inactive | 10.4 µM (active)
5 | FC(F)(F)C(F)(F)C(F)(F)C(F)(F)C(F)(F)C(F)(F)CCS | inactive | 
6 | OCCCC(F)(F)C(F)(F)C(F)(F)C(F)(F)C(F)(F)C(F)(F)C(F)(F)F |  | 40.5 µM (active) and 45.3 µM (active)
7 | FC(F)(F)C(F)(F)C(F)(F)C(F)(F)CCI | inactive | 
8 | CCCCCCCCC(F)(F)C(F)(F)C(F)(F)C(F)(F)C(F)(F)C(F)(F)F | inactive | 
9 | FC(F)(F)C(F)(F)CNCC(F)(F)C(F)(F)F | inactive | 
10 | O=C(O)C(F)(F)C(F)(F)C(F)(F)C(F)(F)C(F)(F)C(F)(F)C(F)(F)C(F)(F)Cl |  | 51.9 µM (active) and 50.3 µM (active)
11 | FC1CC(F)(F)C(F)(F)C1(F)F (stereo not given) | inactive | 
12 | O=C(O)C(F)(F)C(F)(F)C(F)(F)C(F)(F)C(F)(F)C(F)(F)C(F)(F)C(F)(F)C(F)(F)C(F)F | inactive | 
13 | FC(F)(F)C(F)(F)C(F)(F)CI | inactive | 
14 | C=CC(=O)OCC(F)(F)C(F)(F)C(F)(F)C(F)(F)C(F)(F)C(F)(F)C(F)(F)F | inactive | 
15 | O=C(O)C=C(C(F)(F)F)C(F)(F)F | inactive | 
16 | Cc1ccc(S(=O)(=O)OCC(F)(F)C(F)(F)C(F)(F)C(F)(F)C(F)(F)C(F)F)cc1 | inactive | 
17 | C=CC(F)(F)C(F)(F)C(F)(F)C(F)(F)C(F)(F)C(F)(F)C(F)(F)C(F)(F)C=C | inactive | 
18 | O=C(O)C(F)(F)C(F)(F)C(F)(F)C(F)(F)C(F)(F)C(F)(F)C(F)(F)C(F)(F)C(F)(F)C(F)(F)C(F)(F)C(F)(F)C(F)(F)F | inactive | 
19 | OCCCC(F)(F)C(F)(F)C(F)(F)F | inactive | 

Row | SMILES | outcome | AC50
20 | O=P(O)(O)OCCC(F)(F)C(F)(F)C(F)(F)C(F)(F)C(F)(F)C(F)(F)F | inactive | 
21 | OCC(F)(F)C(F)(F)C(F)(F)C(F)(F)C(F)(F)C(F)F | inactive | 
22 | FC(F)(F)C(F)(F)C(F)(F)C(F)(F)C(F)(F)C(F)(F)CC1CO1 (stereo not given) | inactive | 
23 | FC(F)(F)C(F)(F)C(F)(F)C(F)(F)C(F)(F)CCI | inactive | 
24 | NC(=O)C(F)(F)C(F)(F)C(F)(F)C(F)(F)F | inactive | 
25 | O=C(O)C(F)(F)C(F)(F)C(F)(F)F | inactive | 
26 | FC(F)(F)C(F)(F)C(F)(F)C(F)(F)C(F)(F)C(F)(F)C(F)(F)C(F)(F)CCS | inactive | 
27 | C=CC(F)(F)C(F)(F)C(F)(F)C(F)(F)C(F)(F)C(F)(F)C(F)(F)C(F)(F)F | inactive | 
28 | COC(=O)CCC(F)(F)C(F)(F)C(F)(F)C(F)(F)F | inactive | 
29 | FC(F)(F)C(F)(F)C(F)(F)N(C(F)(F)C(F)(F)C(F)(F)F)C(F)(F)C(F)(F)C(F)(F)F | inactive | 
30 | FC(F)(I)C(F)(F)C(F)(F)C(F)(F)I |  | 45.6 µM (active) and 51 µM (active) and 55.6 µM (active)
31 | CC(C)(C)C(=O)CC(=O)C(F)(F)C(F)(F)C(F)(F)F | inactive | 
32 | OCC(F)(F)C(F)(F)C(F)(F)F | inactive | 
33 | C=C(C)C(=O)OCC(F)(F)C(F)(F)C(F)(F)F | inactive | 
34 | OCC(F)(F)C(F)(F)C(F)(F)C(F)F | inactive | 
35 | FC(F)(F)C(F)(F)C(F)(F)C(F)(F)C(F)(F)C(F)(F)C(F)(F)I | inactive | 0.0527 µM (active)
36 | FC(F)(F)C(F)(F)C(F)(F)C(F)(F)C(F)(F)C(F)(F)C(F)(F)C(F)(F)F | inactive | 
37 | O=C(O)C(F)(F)C(F)(F)C(F)(F)C(F)(F)F | inactive | 

Reference: PubChem BioAssay (EPA / NIEHS)
